Test results reported in the supplement of paper PMC9588786.
Where “and” joins values, the source holds several entries; their conditions need not be identical. Equal values may be shown once. Where a name gives a salt, the structure may show the parent alone. ± gives the standard deviation of the averaged measurements.

test system: HT-1080; assay: relative cell viability with RSL3 co-treatment (fraction of control); higher = stronger protection from RSL3-induced ferroptosis (higher viability); details: 10 µM
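Further: viability read as CCK-8 absorbance at 450 nm in cells co-exposed to the GPX4 inhibitor RSL3, relative to a 0.01% DMSO vehicle control.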

Compound	relative cell viability
Cc1cnc(-c2cnc(NCCNc3ccc(C#N)cn3)nc2-c2ccc(Cl)cc2Cl)[nH]1	0.55 and 0.457
O=C1Nc2ccc(I)cc2/C1=C/c1cc(Br)c(O)c(Br)c1	0.573 ± 0.2
Cc1cc(C)c(/C=C2\C(=O)Nc3ccccc32)[nH]1 [Semaxanib (SU5416)]	0.983 ± 0.15
COc1cc2nccc(Oc3ccc(NC(=O)C4(C(=O)Nc5ccc(F)cc5)CC4)cc3)c2cc1OC [Cabozantinib malate (XL184)]	0.8 ± 0.017
Oc1ccc(Nc2nc(-c3ccc(Cl)cc3)cs2)cc1	0.66 ± 0.095
CCc1cnn2c(NCc3ccc[n+]([O-])c3)cc(N3CCCC[C@H]3CCO)nc12	0.61 ± 0.1
CCc1ccc(/C=C2/SC(=S)NC2=O)cc1	0.62 ± 0.087
Cc1cc(N2CCOCC2)cc2[nH]c(-c3c(NC[C@@H](O)c4cccc(Cl)c4)cc[nH]c3=O)nc12	0.987 ± 0.15
CO[C@H]1C[C@@H]2CC[C@@H](C)[C@@](O)(O2)C(=O)C(=O)N2CCCC[C@H]2C(=O)O[C@H]([C@H](C)C[C@@H]2CC[C@@H](O)[C@H](OC)C2)CC(=O)[C@H](C)/C=C(\C)[C@@H](O)[C@@H](OC)C(=O)[C@H](C)C[C@H](C)/C=C/C=C/C=C/1C [Rapamycin (Sirolimus)]	0.387 ± 0.085
Nc1cccc(-c2cc3c(Oc4cccc(O)c4)ncnc3[nH]2)c1	0.483 ± 0.046
Nc1nc(N)c2nc(-c3cccc(O)c3)c(-c3cccc(O)c3)nc2n1	0.72 ± 0.03
Cc1cn(-c2cc(NC(=O)c3ccc(C)c(Nc4nccc(-c5cccnc5)n4)c3)cc(C(F)(F)F)c2)cn1 [Nilotinib (AMN-107)]	0.507 ± 0.021
CCCCCCCCCCCCCCCCCCOP(=O)([O-])OC1CC[N+](C)(C)CC1 [Perifosine (KRX-0401)]	0.463 ± 0.18
Cc1c(F)cc(C(=O)NC2CC2)cc1-c1ccc(C(=O)NCC(C)(C)C)cn1	0.563 ± 0.12
Nc1nc(N)c(N=O)c(OCC2CCCCC2)n1	0.82 ± 0.01
CCS(=O)(=O)c1cccc(-c2cc(C(=O)NC3CCN(C)CC3)c(C)c3[nH]c4ncc(C)cc4c23)c1	0.397 ± 0.046
CS(=O)(=O)CCNCc1ccc(-c2ccc3ncnc(Nc4ccc(OCc5cccc(F)c5)c(Cl)c4)c3c2)o1	0.673 ± 0.032
Cc1ccc(NC(=O)c2cccc(N(C)C)c2)cc1NC(=O)c1ccc(O)cc1	0.587 ± 0.15
Cc1ccc2nc(NCCN)c3ncc(C)n3c2c1	0.703 ± 0.015
S=C(NCc1ccc2c(c1)OCO2)N1CCN(c2ncnc3c2oc2ccccc23)CC1 [Amuvatinib (MP-470)]	0.55 ± 0.072

Compound	relative cell viability
C=CC(=O)Nc1cccc(Oc2nc(Nc3ccc(N4CCN(C)CC4)cc3)nc3ccsc23)c1	0.55 ± 0.082
CCc1nc(-c2cccc(C)c2)c(-c2ccnc(NC(=O)c3ccccc3)c2)s1	0.783 ± 0.1
COc1ccc(Cl)cc1NC(=O)Nc1cc(C)nc2ccccc12	0.71 ± 0.017
O=C(Nc1c[nH]nc1-c1nc2ccc(CN3CCOCC3)cc2[nH]1)NC1CC1	0.35 ± 0.14
O=c1c(O)c(-c2ccc(O)c(O)c2)oc2cc(O)cc(O)c12 [Quercetin]	0.703 ± 0.074
O=C(Nc1cccc(Cl)c1)Nc1ncc(CCNc2ncnc3ccsc23)s1 [SNS-314 Mesylate]	0.217 ± 0.015
COc1ccc(S(=O)(=O)N(CCO)c2ccccc2CN(C)C/C=C/c2ccc(Cl)cc2)cc1 [KN-93 Phosphate]	0.813 ± 0.011
COc1cc(N2CCC(N)CC2)ccc1Nc1ncc(Cl)c(-c2c[nH]c3ccccc23)n1	0.24 ± 0.062
C#Cc1cccc(Nc2ncnc3cc(OCCOC)c(OCCO)cc23)c1	0.597 ± 0.081
Cn1cnc2c(F)c(Nc3ccc(Br)cc3Cl)c(C(=O)NOCCO)cc21 [Selumetinib (AZD6244)]	0.807 ± 0.015
C[C@@H]1CCN(C(=O)CC#N)C[C@@H]1N(C)c1ncnc2[nH]ccc12	0.75 and 0.64
c1cncc(CN2CCC(n3ncc4c(N5CCOCC5)nc(-c5ccc6[nH]ccc6c5)nc43)CC2)c1	0.347 ± 0.13
Cc1ccc(Nc2nccc(N(C)c3ccc4c(C)n(C)nc4c3)n2)cc1S(N)(=O)=O	0.597 ± 0.15
COc1cc2nccc(Oc3ccc(NC(=O)C4(C(=O)Nc5ccc(F)cc5)CC4)cc3)c2cc1OC	0.7 ± 0.21
COc1cc2c(c(OC)c1OC)-c1c(cc3c(c1OC)OCO3)CC(C)C(C)C2 (centres undefined) [Schisandrin B (Sch B)]	1.01 ± 0.17
O=C1NC(=O)C(c2cnc3ccccn23)=C1c1cn2c3c(cc(F)cc13)CN(C(=O)N1CCCCC1)CC2	0.577 ± 0.015
Cc1cc(NC(=O)c2cccc(NC(=O)/C=C/CN(C)C)c2)ccc1Nc1nccc(-c2cccnc2)n1	0.407 ± 0.086
C=CC(=O)Nc1cccc(Nc2nc(Nc3ccc(OCCOC)cc3)ncc2F)c1	0.563 ± 0.078
CC(C)Nc1cc(-c2c[nH]c(C(=O)N[C@H](CO)c3cccc(Cl)c3)c2)c(Cl)cn1	0.753 ± 0.076
